About 14,000 (4.5%) of roughly 310,000 compounds showed an effect of 50% or more. The effect is printed as a negative number. The sample as a whole holds a higher share of strong results than the screen did.
Molecular target: human ether-à-go-go-related gene (hERG) potassium channel (human, UniProt Q12809)
Assay: primary screen, population patch clamp on CHO cells stably expressing hERG; higher = less effect of the substance
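Note: peak tail current of the secondary pulse compared with the same well before compound.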

human ether-à-go-go-related gene (hERG) potassium channel, sequence (Q12809 whole entry, looked up): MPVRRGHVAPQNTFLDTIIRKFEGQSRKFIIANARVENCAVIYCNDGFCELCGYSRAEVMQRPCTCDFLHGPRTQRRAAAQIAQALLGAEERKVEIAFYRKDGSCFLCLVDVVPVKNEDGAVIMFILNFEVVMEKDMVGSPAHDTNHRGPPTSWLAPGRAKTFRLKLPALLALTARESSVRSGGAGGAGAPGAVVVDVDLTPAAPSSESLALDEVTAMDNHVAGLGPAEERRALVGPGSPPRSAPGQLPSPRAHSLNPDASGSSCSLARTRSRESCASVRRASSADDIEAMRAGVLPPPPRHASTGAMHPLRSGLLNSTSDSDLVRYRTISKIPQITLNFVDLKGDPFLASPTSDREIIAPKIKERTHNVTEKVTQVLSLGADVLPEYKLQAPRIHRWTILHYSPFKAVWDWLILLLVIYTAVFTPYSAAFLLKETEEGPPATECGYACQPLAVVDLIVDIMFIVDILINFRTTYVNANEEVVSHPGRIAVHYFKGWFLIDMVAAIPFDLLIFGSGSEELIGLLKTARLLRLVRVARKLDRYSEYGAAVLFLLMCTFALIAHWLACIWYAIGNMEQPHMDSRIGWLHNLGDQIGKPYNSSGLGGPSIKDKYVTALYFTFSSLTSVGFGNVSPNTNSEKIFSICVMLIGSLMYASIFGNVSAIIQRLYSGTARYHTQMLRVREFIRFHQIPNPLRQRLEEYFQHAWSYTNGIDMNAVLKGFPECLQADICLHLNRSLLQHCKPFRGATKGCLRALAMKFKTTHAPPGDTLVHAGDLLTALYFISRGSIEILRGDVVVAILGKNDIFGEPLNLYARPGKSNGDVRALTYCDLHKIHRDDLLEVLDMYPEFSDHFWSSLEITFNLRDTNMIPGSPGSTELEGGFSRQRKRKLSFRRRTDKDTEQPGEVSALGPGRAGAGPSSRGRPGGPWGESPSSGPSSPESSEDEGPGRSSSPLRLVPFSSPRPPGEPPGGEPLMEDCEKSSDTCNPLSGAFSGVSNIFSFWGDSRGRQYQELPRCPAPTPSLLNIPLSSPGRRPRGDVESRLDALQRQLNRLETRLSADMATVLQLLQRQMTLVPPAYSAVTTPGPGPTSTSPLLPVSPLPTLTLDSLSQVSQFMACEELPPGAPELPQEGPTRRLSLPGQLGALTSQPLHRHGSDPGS

| SMILES | hERG current change (%, negative = inhibition) at 10uM |
| --- | --- |
| COc1ccccc1CNC(=O)C1CC2Cn3c(nc4cc(Cl)c(Cl)cc43)C2N1C (stereo not drawn) | -65.4% |
| CCOC(=O)Nc1cccc2ccccc12 | 1.14% |
| Cc1ccc(N2C(=O)NC(=O)/C(=C\c3ccoc3)C2=O)cc1 | 22% |
| COc1ccc(S(=O)(=O)N2CCCCC2)cc1NC(=O)c1cccs1 | 32.3% |
| CCOc1ccc(CN2CCC(n3nccc3NC(=O)CCCc3ccccc3)CC2)cc1 | -78.2% |
| CC(=O)n1cc([C@H]2C=C(C(N)=O)O[C@@H](OCc3ccc(CO)cc3)C2)c2ccccc21 | -16.8% |
| Cc1cc(N2CCN(C(=O)/C=C/C(=O)O)CC2)c2ccccc2n1 | 32.4% |
| Cc1csc(NC(=O)c2cccs2)n1 | -1.76% |
| CNCC(O)C(O)C(O)C(O)CO (stereo not drawn) | -0.427% |
| CC(C)C(=O)N1CCN(c2ccccc2NC(=S)NC(=O)Cc2ccccc2)CC1 | -4.92% |
| CCOC(=O)C1(CCCc2ccccc2)CCN(C(=O)[C@@H]2C[C@@H](C)NC(=S)N2)CC1 | -25.1% |
| O=c1ccc(-c2ccc(S(=O)(=O)Nc3cccc(Br)c3)o2)n[nH]1 | 14.8% |
| COC(=O)c1c(C)oc2ccc(OC(=O)N3CCOCC3)cc12 | -8.62% |
| Cc1ccccc1Oc1cc(-n2ncc(Cl)c(Cl)c2=O)ncn1 | 6.67% |
| CC(C)c1nnc(NC(=O)c2ccc(S(=O)(=O)N3CCOCC3)cc2)s1 | 6.52% |
| O=c1oc2ccccc2cc1-c1cn2ccccc2n1 | 11.9% |
| Cc1ccc(Cn2ccc(NC(=O)c3cc(-c4ccc(Cl)cc4)on3)n2)cc1 | 17.3% |
| Cn1cnc([N+](=O)[O-])c1SCC(O)CCl (stereo not drawn) | 15.9% |
| C/C(=N/NC(=O)CSc1ccccn1)c1ccc([N+](=O)[O-])cc1 | -64.2% |
| Nc1nc(-c2ccc(Cl)cc2)nnc1-c1ccc(Br)cc1 | 41% |
| Cc1ccc(F)cc1NC(=O)CN1C(=O)NC2(CCCc3ccccc32)C1=O (stereo not drawn) | -1.5% |

| SMILES | hERG current change (%, negative = inhibition) at 10uM |
| --- | --- |
| COC(CNC(=O)c1ccc2c(c1)ncn2C1CCCCCC1)OC | 4.09% |
| CCCc1cc(NCC2CCCO2)n2c(nc3ccccc32)c1C#N (stereo not drawn) | -66.5% |
| Cc1onc(-c2ccccc2)c1C(=O)N/N=C/c1ccc(O)c([N+](=O)[O-])c1 | 9.34% |
| O=C(CCCn1c(=O)oc2ccccc21)N1CCN(c2ccccn2)CC1 | -47.6% |
| CN(CC(=O)Nc1ccccc1Cl)C(=O)CSc1ncc(C(F)(F)F)cc1Cl | 9.55% |
| COc1cc(/C=C/C(=O)O)cc(S(=O)(=O)Nc2ccccc2SC)c1OC | 15.5% |
| Cc1ccc(NC(=O)Nc2cccc3ccccc23)cc1 | 19.5% |
| Cc1ccc(C)c(CN2CCSCC2)c1 | 17.3% |
| C=CCn1cccc(C(=O)Nc2ccc(C)c(C)c2)c1=O | -71.9% |
| CCCC1CCC(=C(C#N)C(N)=O)CC1 (stereo not drawn) | -32.8% |
| CCOCCCNC(=O)c1cc(-c2ccc(Br)s2)nc2ccccc12 | 15% |
| C=CCn1c(SCC(=O)Nc2ccc(C(=O)OC(C)C)cc2)nnc1-c1cccs1 | 5.07% |
| COc1ccc(CCNC(=O)c2coc3ccccc3c2=O)cc1OC | -4.09% |
| O=c1c2[nH]c3ccccc3c2ncn1CCCn1ccnc1 | -41.8% |
| C=CCOC(=O)C1=C[C@H](c2cn(C(C)=O)c3ccccc23)C[C@H](OCc2ccc(CO)cc2)O1 | -9.82% |
| O=C(NCCN1CCOCC1)/C(=C\c1ccc(F)cc1)NC(=O)c1ccccc1 | -62.3% |
| Cn1cc(C(=O)OCC(=O)Nc2ccccc2)c2ccccc21 | -8.39% |
| O=C(COc1ccc2c3c(c(=O)oc2c1)CCC3)NCC(O)c1ccccc1 (stereo not drawn) | 11.5% |
| Cc1c(C(=O)c2ccccc2C(=O)O)sc2ccccc12 | 15% |
| OCCC1CN(Cc2cccc(F)c2F)CCN1CCc1ccccc1 (stereo not drawn) | -55.3% |
| Cc1ccn2c(NCc3ccccc3)c(-c3cccs3)nc2c1 | 12.5% |
